Measured values: ChEMBL document CHEMBL4513139, “CO-ADD screening of University of Strathclyde (UK) compounds”
Measured potencies and affinities stand elsewhere.

The compounds below were run on Candida albicans. Conditions: 32 ug/mL.

SMILES	Inhibition [%]
COC(=O)CCC(=O)Nc1cc(C(=O)Nc2cc(C(=O)NCCN3CCOCC3)n(C)c2)n(C)c1.O=C(O)C(F)(F)F	1.41
COC(=O)c1ccc(C(=O)Nc2cc(C(=O)Nc3cc(C(=O)NCCCN(C)C)n(C)c3)n(C)c2)cc1.O=C(O)C(F)(F)F	1.31
CCOC(=O)CCC(NC(=O)c1ccc(NCc2cn(Cc3cnc(C)nc3N)nn2)cc1)C(=O)OCC (configuration not stated)	5.67
COc1cccc(C(=N)Nc2cc(C(=O)Nc3cc(C(=O)NCCC(=N)N)n(C)c3)n(C)c2)c1.O=C(O)C(F)(F)F.O=C(O)C(F)(F)F	39.3
COC(=O)CCC(=O)Nc1cc(C(=O)Nc2cc(C(=O)NCCCN(C)C)n(C)c2)n(C)c1.O=C(O)C(F)(F)F	0.6
CC(C)CCc1sc(NC(=O)c2cc(NC(=O)c3ccc(/C=C/c4cc5ccccc5nc4Cl)cc3)cn2C)nc1C(=O)NCCN1CCOCC1.O=C(O)C(F)(F)F	2.62
CC(=O)N(C(C)=O)c1cc(C(=O)Nc2cc(C(=O)NCCC(=N)N)n(C)c2)n(C)c1.O=C(O)C(F)(F)F	3.85
COc1cccc(C(=N)Nc2cc(C(=O)Nc3cc(C(=O)Nc4cc(C(=O)NCCCN(C)C)n(C)c4)n(C)c3)n(C)c2)c1.O=C(O)C(F)(F)F.O=C(O)C(F)(F)F	0.48
CN(C)CCCNC(=O)c1cc(NC(=O)c2cc(NC(=O)CCC(=O)O)cn2C)cn1C.O=C(O)C(F)(F)F	0.85
Cn1cc(NC(=O)c2cc(NC(=O)c3sc(N)nc3C(F)(F)F)cn2C)cc1C(=O)NCCC(=N)N.O=C(O)C(F)(F)F	5.72
CC(=N)Nc1cc(C(=O)Nc2cc(C(=O)Nc3cc(C(=O)NCCN4CCOCC4)n(C)c3)n(C)c2)n(C)c1.O=C(O)C(F)(F)F.O=C(O)C(F)(F)F	2.29
CC(C)CCc1sc(N)nc1C(=O)Nc1cc(C(=O)Nc2cc(C(=O)NCCN3CCOCC3)n(C)c2)n(C)c1.O=C(O)C(F)(F)F	4.42
CN(C)CCCNC(=O)c1cc(NC(=O)c2cc(NC(=O)c3cc(NC(=N)N)cn3C)cn2C)cn1C.O=C(O)C(F)(F)F.O=C(O)C(F)(F)F	2.03
Cn1cc(NC(=O)c2cc(NC(=O)CCC(=O)O)cn2C)cc1C(=O)NCCN1CCOCC1.O=C(O)C(F)(F)F	1.67
Cc1ncc(Cn2cc(CO)nn2)c(N)n1	1.92
Cc1ncc(CNc2cccc(F)c2)c(N)n1	1.91
Cc1ncc(CNc2ccc(Cl)cc2)c(N)n1	-0.54
Cn1cc(NC(=O)c2cc(NC(=O)c3ccc(/C=C/c4cccc(F)c4)cc3)cn2C)cc1C(=O)NCCN1CCOCC1.O=C(O)C(F)(F)F	24.2
Cc1ncc(Cn2cc(CC(N)C(=O)O)nn2)c(N)n1.Cl (configuration not stated)	2.15
COc1cccc(C(=N)Nc2cc(C(=O)Nc3cc(C(=O)Nc4cc(C(=O)NCCCN5CCOCC5)n(C)c4)n(C)c3)n(C)c2)c1.O=C(O)C(F)(F)F.O=C(O)C(F)(F)F	1.73
CN(C)CCCNC(=O)c1cc(NC(=O)c2cc(NC(=O)c3ccc(C(=O)O)cc3)cn2C)cn1C.O=C(O)C(F)(F)F	15.6
CC(C)n1cc(NC(=O)c2cc(NC(=O)c3cc(NC=O)cn3C(C)C)cn2C)cc1C(=O)NCCCN(C)C.O=C(O)C(F)(F)F	-1.38
Cc1ncc(Cn2cc(CCO)nn2)c(N)n1	0.2
Cc1ncc(CNc2ccccc2F)c(N)n1	1.65
CC(C)CCc1sc(NC(=O)c2cc(NC(=O)c3cc(NC(=O)c4ccc(C(=O)O)cc4)cn3C)cn2C)nc1C(=O)NCCCN(C)C.O=C(O)C(F)(F)F	8.07
CC(C)c1sc(N)nc1C(=O)Nc1cc(C(=O)Nc2cc(C(=O)NCCN3CCOCC3)n(C)c2)n(C)c1.O=C(O)C(F)(F)F	3.25
Cc1ncc(Cn2cc(CCCO)nn2)c(N)n1	0.26
CC(=O)Nc1cc(C(=O)Nc2cc(C(=O)Nc3cc(C(=O)NCCCN(C)C)n(CCC(C)C)c3)n(C)c2)n(C)c1.O=C(O)C(F)(F)F	0.94
Cn1cc(NC(=O)c2cc(NC(=O)c3cc(NC(=O)c4ccc(Cl)cc4Cl)cn3C)cn2C)cc1C(=O)NCCN1CCOCC1.O=C(O)C(F)(F)F	9.71

What follows are compounds tested on Cryptococcus neoformans. Conditions: Concentration 32 ug.mL-1; ASSAY_TEST Inhibition of Fungal Growth; detection method Resazurin; Absorption (OD600-OD570); plate type 384well; NBS; CORNING #3640.

SMILES	Inhibition [%]
COC(=O)CCC(=O)Nc1cc(C(=O)Nc2cc(C(=O)NCCN3CCOCC3)n(C)c2)n(C)c1.O=C(O)C(F)(F)F	-63.38
COC(=O)c1ccc(C(=O)Nc2cc(C(=O)Nc3cc(C(=O)NCCCN(C)C)n(C)c3)n(C)c2)cc1.O=C(O)C(F)(F)F	-107.28
CCOC(=O)CCC(NC(=O)c1ccc(NCc2cn(Cc3cnc(C)nc3N)nn2)cc1)C(=O)OCC (configuration not stated)	-67.67
COc1cccc(C(=N)Nc2cc(C(=O)Nc3cc(C(=O)NCCC(=N)N)n(C)c3)n(C)c2)c1.O=C(O)C(F)(F)F.O=C(O)C(F)(F)F	101.54
COC(=O)CCC(=O)Nc1cc(C(=O)Nc2cc(C(=O)NCCCN(C)C)n(C)c2)n(C)c1.O=C(O)C(F)(F)F	-50.28
CC(C)CCc1sc(NC(=O)c2cc(NC(=O)c3ccc(/C=C/c4cc5ccccc5nc4Cl)cc3)cn2C)nc1C(=O)NCCN1CCOCC1.O=C(O)C(F)(F)F	-70.82
CC(=O)N(C(C)=O)c1cc(C(=O)Nc2cc(C(=O)NCCC(=N)N)n(C)c2)n(C)c1.O=C(O)C(F)(F)F	87.54
COc1cccc(C(=N)Nc2cc(C(=O)Nc3cc(C(=O)Nc4cc(C(=O)NCCCN(C)C)n(C)c4)n(C)c3)n(C)c2)c1.O=C(O)C(F)(F)F.O=C(O)C(F)(F)F	-103.02
CN(C)CCCNC(=O)c1cc(NC(=O)c2cc(NC(=O)CCC(=O)O)cn2C)cn1C.O=C(O)C(F)(F)F	-54.8
Cn1cc(NC(=O)c2cc(NC(=O)c3sc(N)nc3C(F)(F)F)cn2C)cc1C(=O)NCCC(=N)N.O=C(O)C(F)(F)F	-104.75
CC(=N)Nc1cc(C(=O)Nc2cc(C(=O)Nc3cc(C(=O)NCCN4CCOCC4)n(C)c3)n(C)c2)n(C)c1.O=C(O)C(F)(F)F.O=C(O)C(F)(F)F	-100.58
CC(C)CCc1sc(N)nc1C(=O)Nc1cc(C(=O)Nc2cc(C(=O)NCCN3CCOCC3)n(C)c2)n(C)c1.O=C(O)C(F)(F)F	-77.2
CN(C)CCCNC(=O)c1cc(NC(=O)c2cc(NC(=O)c3cc(NC(=N)N)cn3C)cn2C)cn1C.O=C(O)C(F)(F)F.O=C(O)C(F)(F)F	-105.56
Cn1cc(NC(=O)c2cc(NC(=O)CCC(=O)O)cn2C)cc1C(=O)NCCN1CCOCC1.O=C(O)C(F)(F)F	-38.65
Cc1ncc(Cn2cc(CO)nn2)c(N)n1	-37.01
Cc1ncc(CNc2cccc(F)c2)c(N)n1	-50.34
Cc1ncc(CNc2ccc(Cl)cc2)c(N)n1	-54.67
Cc1ncc(Cn2cc(CC(N)C(=O)O)nn2)c(N)n1.Cl (configuration not stated)	-37.7
COc1cccc(C(=N)Nc2cc(C(=O)Nc3cc(C(=O)Nc4cc(C(=O)NCCCN5CCOCC5)n(C)c4)n(C)c3)n(C)c2)c1.O=C(O)C(F)(F)F.O=C(O)C(F)(F)F	-103.93
CN(C)CCCNC(=O)c1cc(NC(=O)c2cc(NC(=O)c3ccc(C(=O)O)cc3)cn2C)cn1C.O=C(O)C(F)(F)F	-106.52
CC(C)n1cc(NC(=O)c2cc(NC(=O)c3cc(NC=O)cn3C(C)C)cn2C)cc1C(=O)NCCCN(C)C.O=C(O)C(F)(F)F	-103.79
Cc1ncc(Cn2cc(CCO)nn2)c(N)n1	-50.84
Cc1ncc(CNc2ccccc2F)c(N)n1	-54.68
CC(C)CCc1sc(NC(=O)c2cc(NC(=O)c3cc(NC(=O)c4ccc(C(=O)O)cc4)cn3C)cn2C)nc1C(=O)NCCCN(C)C.O=C(O)C(F)(F)F	-119.21
CC(C)c1sc(N)nc1C(=O)Nc1cc(C(=O)Nc2cc(C(=O)NCCN3CCOCC3)n(C)c2)n(C)c1.O=C(O)C(F)(F)F	-112.04
Cc1ncc(Cn2cc(CCCO)nn2)c(N)n1	-29.76
CC(=O)Nc1cc(C(=O)Nc2cc(C(=O)Nc3cc(C(=O)NCCCN(C)C)n(CCC(C)C)c3)n(C)c2)n(C)c1.O=C(O)C(F)(F)F	-102.49
Cn1cc(NC(=O)c2cc(NC(=O)c3cc(NC(=O)c4ccc(Cl)cc4Cl)cn3C)cn2C)cc1C(=O)NCCN1CCOCC1.O=C(O)C(F)(F)F	9.62
